Assay [1] can be described thus: NCI Yeast Anticancer Drug Screen. Data for the rad50 strain (AID 155).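 Note: 0% = growth of vehicle-only cultures of the same strain.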 The note with it: S. cerevisiae rad50 strain growth inhibition, active compounds read high. An outline of the steps:
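DNA repair mutant yeast, compound exposure, growth read-out; inhibition is taken relative to vehicle.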

A short description of assay [2]: NCI Yeast Anticancer Drug Screen. Data for the mec2-1 strain (AID 157). To be noted: S. cerevisiae mec2-1 strain, active compounds read high. The procedure, abridged:
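Each compound was tested on mec2-1 yeast, a strain altered in DNA damage repair or cell cycle control. Growth inhibition is reported relative to vehicle.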

Assay [3] is described as follows: NCI Yeast Anticancer Drug Screen. Data for the sgs1 mgt1 strain (AID 161).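 Note: 0% = growth of cultures given vehicle only.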 To be noted: S. cerevisiae sgs1 mgt1 strain, active compounds read high. The procedure, abridged:
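Mutant yeast exposed to compound; growth scored against vehicle-only wells.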

A short description of assay [4]: NCI Yeast Anticancer Drug Screen. Data for the cln2 rad14 strain (AID 165).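 Note: 0% = growth equal to vehicle treated cultures.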 To be noted: S. cerevisiae cln2 rad14 strain, active compounds read high. The procedure, abridged: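 Test compounds were added to cln2 rad14 yeast cultures; inhibition of growth was then determined by comparison with vehicle treatment.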
A short description of assay [5]: NCI Yeast Anticancer Drug Screen. Data for the bub3 strain (AID 167). The note with it: S. cerevisiae bub3 mutant strain, active compounds read high. The procedure, abridged: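 In this screen, a yeast mutant lacking normal mitotic checkpoint function is challenged with compound. Relative growth versus vehicle gives the inhibition value.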
Assay [6] can be described thus: NCI Yeast Anticancer Drug Screen. Data for the mlh1 rad18 strain (AID 175). To be noted: S. cerevisiae mlh1 rad18 strain growth inhibition, active compounds read high. The procedure, abridged: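 Inhibition values reflect reduced growth of mutant yeast versus vehicle-treated controls following compound exposure; the mutations affect DNA damage repair.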
Setting [7] is: at 5.0 µM (retest, dose inferred, filed as 0.5).
Where [8] appears, read: at 50.0 µM (retest, dose inferred, filed as 5.0).

Compounds without any hit were thinned out: in the full panel of roughly 79,000, 15% have a hit. Values without a mark were called inactive. Active and inactive are the calls of the source. Cut-off read from the data, not from the text of the source: active = growth inhibition above about 70%; inactive = the rest.

With `ClCCCCCl`, the growth inhibition in assay [1] (setting [7]) was 13%; in assay [1] (setting [8]), -2%; in assay [1] (at 50.0 µM), 32.2%; in assay [2] (setting [7]) it was -4%; in assay [2] (setting [8]) it was -2%; in assay [2] (at 50.0 µM), 16.8%. Besides, the growth inhibition was 5% in assay [3] (setting [7]); -5% in assay [3] (setting [8]); -18.9% in assay [3] (at 50.0 µM); 5% in assay [4] (setting [7]); -6% in assay [4] (setting [8]); 41% in assay [4] (at 50.0 µM). Besides, the growth inhibition in assay [5] (setting [7]) was 4%; in assay [5] (setting [8]) it was 0%; in assay [5] (at 50.0 µM), -17.6%; in assay [6] (setting [7]), 4%; in assay [6] (setting [8]), -1%; in assay [6] (at 50.0 µM), 26.6%.

Consider `COC(=O)C(C)(C)[n+]1c(C)cc(C)cc1C`, for which the growth inhibition in assay [1] (setting [7]) was -13%; in assay [1] (setting [8]), -6%; in assay [1] (at 50.0 µM), -5.45%; in assay [2] (setting [7]) it was -5%; in assay [2] (setting [8]) it was -35%; in assay [2] (at 50.0 µM) it was -3%. Further, the growth inhibition is -17% in assay [3] (setting [7]); -14% in assay [3] (setting [8]); -3.1% in assay [3] (at 50.0 µM); -10% in assay [4] (setting [7]); -8% in assay [4] (setting [8]); -7.1% in assay [4] (at 50.0 µM). The growth inhibition in assay [5] (setting [7]) is 1%; in assay [5] (setting [8]) it was 8%; in assay [5] (at 50.0 µM), -6.5%; in assay [6] (setting [7]), -1%; in assay [6] (setting [8]) it was 5%; in assay [6] (at 50.0 µM), 5.9%.

For the compound `c1cc[c]([Sn]([c]2ccccc2)([c]2ccccc2)[c]2ccccc2)cc1`, the growth inhibition was -2% in assay [1] (setting [7]); -3% in assay [1] (setting [8]); 60.2% in assay [1] (at 50.0 µM); -3% in assay [2] (setting [7]); 1% in assay [2] (setting [8]); 53.4% in assay [2] (at 50.0 µM). Moreover, the growth inhibition in assay [3] (setting [7]) is 0%; in assay [3] (setting [8]), -2%; in assay [3] (at 50.0 µM) it was 86.5% (active); in assay [4] (setting [7]), -1%; in assay [4] (setting [8]), -4%; in assay [4] (at 50.0 µM), -20.4%. Besides, the growth inhibition is 2% in assay [5] (setting [7]); 2% in assay [5] (setting [8]); 46% in assay [5] (at 50.0 µM); 1% in assay [6] (setting [7]); -4% in assay [6] (setting [8]); 81.9% (active) in assay [6] (at 50.0 µM).

With `C[C@]12CC[C@H]3[C@@H](C[C@@H](F)C4=CC(=O)CC[C@@]43C)[C@@H]1CC[C@@H]2O`, the growth inhibition in assay [1] (setting [7]) is 7%; in assay [1] (setting [8]) it was 46%; in assay [1] (at 50.0 µM) it was 56.2%; in assay [2] (setting [7]), 3%; in assay [2] (setting [8]), 58%; in assay [2] (at 50.0 µM), 7.4%. In addition, the growth inhibition was 4% in assay [3] (setting [7]); 93% (active) in assay [3] (setting [8]); 56% in assay [3] (at 50.0 µM); -2% in assay [4] (setting [7]); 30% in assay [4] (setting [8]); 6.75% in assay [4] (at 50.0 µM). The growth inhibition in assay [5] (setting [7]) is 0%; in assay [5] (setting [8]), 80% (active); in assay [5] (at 50.0 µM), 34%; in assay [6] (setting [7]) it was 15%; in assay [6] (setting [8]), 86% (active); in assay [6] (at 50.0 µM), 30.1%.

`Oc1ccc2ccccc2c1O`: the growth inhibition was 13% in assay [1] (setting [7]); 81% (active) in assay [1] (setting [8]); 66.4% in assay [1] (at 50.0 µM); 3% in assay [2] (setting [7]); 59% in assay [2] (setting [8]); 50.9% in assay [2] (at 50.0 µM). Moreover, the growth inhibition in assay [3] (setting [7]) was 7%; in assay [3] (setting [8]), 84% (active); in assay [3] (at 50.0 µM) it was 57.3%; in assay [4] (setting [7]), -5%; in assay [4] (setting [8]) it was 30%; in assay [4] (at 50.0 µM), 34%. The growth inhibition in assay [5] (setting [7]) was 32%; in assay [5] (setting [8]) it was 90% (active); in assay [5] (at 50.0 µM) it was 70% (active); in assay [6] (setting [7]), 20%; in assay [6] (setting [8]) it was 92% (active); in assay [6] (at 50.0 µM), 86.2% (active).

Regarding `C[CH2][Sn]([CH2]C)([S]CCS(=O)(=O)O)[S]CCS(=O)(=O)O` (tested in a mixture with another compound), the growth inhibition in assay [1] (setting [7]) is 18%; in assay [1] (setting [8]), 26%; in assay [1] (at 50.0 µM) it was 53.9%; in assay [2] (setting [7]), 17%; in assay [2] (setting [8]) it was 46%; in assay [2] (at 50.0 µM), 45.8%. The growth inhibition in assay [3] (setting [7]) was -22%; in assay [3] (setting [8]), 54%; in assay [3] (at 50.0 µM) it was 27.3%; in assay [4] (setting [7]), -10%; in assay [4] (setting [8]), 67%; in assay [4] (at 50.0 µM), 19%. Moreover, the growth inhibition was -1% in assay [5] (setting [7]); 66% in assay [5] (setting [8]); 17.6% in assay [5] (at 50.0 µM); 16% in assay [6] (setting [7]); 32% in assay [6] (setting [8]); -25.9% in assay [6] (at 50.0 µM).

Consider `Cc1ccc2c[c]1[Hg][CH2]COS2(=O)=O`, for which the growth inhibition in assay [1] (setting [7]) was 33%; in assay [1] (setting [8]) it was 98% (active); in assay [1] (at 50.0 µM) it was 94.7% (active); in assay [2] (setting [7]), 16%; in assay [2] (setting [8]), 99% (active); in assay [2] (at 50.0 µM) it was 98% (active). Also, the growth inhibition is 48% in assay [3] (setting [7]); 99% (active) in assay [3] (setting [8]); 97.5% (active) in assay [3] (at 50.0 µM); 9% in assay [4] (setting [7]); 98% (active) in assay [4] (setting [8]); 98.7% (active) in assay [4] (at 50.0 µM). Also, the growth inhibition in assay [5] (setting [7]) is -2%; in assay [5] (setting [8]), 99% (active); in assay [5] (at 50.0 µM), 99.2% (active); in assay [6] (setting [7]) it was 24%; in assay [6] (setting [8]), 97% (active); in assay [6] (at 50.0 µM), 98.2% (active).

Values taken from PubChem BioAssay (NCI).
